# Source: PubChem BioAssay
# A selection: hits, their analogues and other compounds. The true share with any hit is near 1.2%.
# uPA generation = inhibitors of cell surface uPA generation | AID 540303 | actives 0.31% (n = 330,000) | Potency, µM (series often up to 38.3 µM), without a hit: top-dose activity change, negative = inhibition, actives largely listed as inhibitors | cell surface uPA generation assay, qHTS; active means well fitted inhibition curve with a large enough effect; inconclusive means small, poorly fitted or top-dose-only effect; inactive means no such curve, though single readings can be large or run the other way; tested in mouse RAW 264.7 cells; further: potency means the concentration at half of the fitted maximal effect; on the % scale 0 is the no-effect control and ±100 the full control effect; nearly all actives have a fitted effect of over 55% in size
# gsp antag = antagonizes gsp, the McCune-Albright syndrome mutation; gsp-mutant cells, cAMP HTRF, 30 min; Potency, µM (highest dose often 76.9 µM), for inactives: at the highest dose activity change, negative = inhibition, hits mostly inhibitors; actives 0.4% (n = 340,000); calls by dose curve; cell line not stated here;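 further: intracellular cAMP measured with PDE inhibitor Ro 20-1724 present during compound exposure; potency means the concentration at half of the fitted maximal effect; on the % scale 0 is the no-effect control and ±100 the full control effect; nearly all actives have a fitted effect of over 65% in size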
#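 HTRF cAMP read-out (cAMP-d2 plus anti-cAMP antibody-K in lysis buffer, 30 min RT). Before lysis, cells are exposed to compounds with […] for 30 min at 37C in DPBS containing Ca/Mg, BSA and Tween 20.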
# CCT modulator = changes cytosolic chaperonin activity; purified chaperonin ATPase assay, HTRF ADP detection, 30 min; activity change, % (no concentration beside the values), hits read low; actives 0.3% (n = 360,000); in the data active means activity change below about -30%; further: on the % scale 0 is the no-effect control and ±100 the full control effect
#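 Enzyme 40 or 20 nM (batch-dependent) in Tris pH 7.4/KCl/MgCl2/DTT; cpd 76 uM single point; ATP 10 uM; 30 min 37 °C; Transcreener ADP HTRF detection, 30 min RT; ratio 665/615.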
# MmCpn inh = blocks the Methanococcus maripaludis chaperonin Mm-Cpn; purified Mm-Cpn ATPase, ADP Transcreener TR-FRET; Potency, µM (doses to about 76.9 µM), inactives show at the highest dose activity, negative = inhibition, usual class: inhibitors; actives 0.031% (n = 330,000); AID 504842; active means well fitted inhibition curve with a large enough effect; inconclusive means small, poorly fitted or top-dose-only effect; further: potency means the concentration at half of the fitted maximal effect; on the % scale 0 is the no-effect control and ±100 the full control effect; nearly all actives have a fitted effect of over 80% in size
#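 Purified archaeal Mm-CPN (25nM final) preincubated 10 min at 37degC with compound, then 10uM ATP for 30 min at 37degC; ADP measured by HTRF Transcreener TR-FRET; buffer 30 mM TRIS pH 7.4, 100mM KCl, 5mM MgCl2, 1mM DTT.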
# TSHR antagonist = blocks TSH signaling through the human TSH receptor | TSHR-expressing cells, TSH-stimulated cAMP HTRF, 2 h; hits give low values | activity change, negative = inhibition, % at 11.5 µM | actives 0.2% (n = 330,000) | AID 504810;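 active means activity change below a set negative limit, meaning inhibition stronger than a set level, cut at about -70% in these data; inconclusive means activity change between two set negative limits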; further: on the % scale 0 is the no-effect control and ±100 the full control effect
# Target sequence (P16473 whole entry, looked up): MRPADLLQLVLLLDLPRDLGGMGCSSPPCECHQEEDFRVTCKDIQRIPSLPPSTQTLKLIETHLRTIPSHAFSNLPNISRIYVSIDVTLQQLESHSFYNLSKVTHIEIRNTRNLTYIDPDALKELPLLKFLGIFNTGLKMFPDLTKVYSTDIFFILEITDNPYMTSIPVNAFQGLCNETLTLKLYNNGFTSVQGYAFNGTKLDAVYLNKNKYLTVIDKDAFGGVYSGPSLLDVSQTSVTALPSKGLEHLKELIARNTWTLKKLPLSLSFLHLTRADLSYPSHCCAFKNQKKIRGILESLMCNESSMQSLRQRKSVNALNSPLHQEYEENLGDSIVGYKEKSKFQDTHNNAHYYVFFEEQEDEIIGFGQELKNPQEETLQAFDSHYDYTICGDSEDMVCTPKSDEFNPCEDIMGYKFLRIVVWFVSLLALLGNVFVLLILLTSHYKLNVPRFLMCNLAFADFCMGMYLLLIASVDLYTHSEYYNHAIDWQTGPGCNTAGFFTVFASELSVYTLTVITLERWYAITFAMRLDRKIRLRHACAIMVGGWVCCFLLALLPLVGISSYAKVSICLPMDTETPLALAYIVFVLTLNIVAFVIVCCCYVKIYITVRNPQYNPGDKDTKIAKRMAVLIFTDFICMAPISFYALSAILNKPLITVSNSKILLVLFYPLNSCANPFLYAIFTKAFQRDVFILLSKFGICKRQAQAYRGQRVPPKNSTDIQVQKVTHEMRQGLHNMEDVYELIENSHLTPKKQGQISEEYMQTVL
#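 Read-out is FRET at 665 nm (cryptate excitation 337 nm) from a cryptate-tagged anti-cAMP antibody, competed by cell cAMP against cAMP-d2. Compounds are tested on freshly harvested TSHR cells challenged with 4nM TSH (EC80) for 2 hours at 37 deg C.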
# gsp ag = agonists of gsp mutant (McCune-Albright syndrome); gsp mutant cells, cAMP HTRF, 30 min; Potency, µM (series often up to 76.9 µM), for inactives: top-dose activation (cAMP increase), usual class: activators; actives 0.13% (n = 340,000); AID 624287; active means well fitted activation curve with a large enough effect; inconclusive means small, poorly fitted or top-dose-only effect, or another doubt; inactive means no such curve, though single readings can be large or run the other way; cell line not stated here;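 further: phosphodiesterase inhibitor Ro 20-1724 added with compounds to block cAMP breakdown; potency means the concentration at half of the fitted maximal effect; nearly all actives have a fitted effect of over 60% in size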
#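 Cells in DMEM/10% FBS with G418 were pretreated with compounds in DMSO plus […] (300 uM stock) for 30 min at 37C. cAMP was measured by HTRF (cAMP-d2 plus anti-cAMP antibody-K) after 30 min at room temperature.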
# The depositor's hits bear a star; ? = inconclusive; / = not tested or not shown; [ ] = remark or other dose.
SMILES,uPA generation,gsp antag,CCT modulator,MmCpn inh,TSHR antagonist,gsp ag
COc1cc(OC)cc(C(=O)NCCOC23CC4CC(CC(C4)C2)C3)c1,-10%,-16%,-3,-4%,-13,2.5µM*
CSC1=NSC2=NC(=O)/C(=C\c3cccs3)C(=N)N12,-2%,35µM*,0,-1%,-10,3%
Cc1sc(NC(=O)CSc2nnc(-c3ccc(F)cc3)o2)c(C#N)c1C,-1%,?,-50*,0%,-18,-2%
CCc1ccc(NC(=O)c2ccc(-n3cncn3)c([N+](=O)[O-])c2)cc1,0%,50µM*,0,2%,/,9%
CC(=O)Oc1ccc(N(C(C)=O)S(=O)(=O)c2ccc(C)cc2C)c2ccccc12,10µM*,6%,-2,0%,-20,-10%
O=C(CCl)Nc1ccc(N=Nc2ccccc2)cc1,14µM*,?,1,2%,-12,15%
CC(=O)Nc1ccc(-c2cn3cc(C)ccc3n2)cc1,4.5µM*,-4%,0,-4%,1,-13%
O=C(CCS(=O)(=O)c1ccc(Cl)cc1)NCCN1C(=O)S/C(=C\c2ccccc2F)C1=O,-3%,50µM*,-1,1%,22,-2%
NC(=O)c1ccccc1NC(=O)Nc1cccc(Cl)c1,-10%,-13%,-1,1%,-9,26%
O=C(c1cnccn1)N(c1ccccc1)C1(C(=O)NC2CCCCC2)CCCCC1,0%,-10%,0,1%,6,-22%
Cc1ccc(NC(=O)Cn2nnc(C(=O)NCCc3ccccc3)c2N)c(C)c1,-3%,6%,1,3%,-107*,5%
O=C(NCCCCc1ccccc1)C1CC(c2cccc([N+](=O)[O-])c2)=NO1 (centres undefined),-3%,?,-7,-1%,-2,2%
Cc1cccc(NC(=S)N2CCN(S(=O)(=O)c3ccccc3)CC2)c1,-2%,-3%,-1,1%,4,-13%
CC/C=C/C(=O)N1CC2(CC(c3cccc(NC(=O)CC(c4ccccc4)c4ccccc4)c3)=NO2)C[C@@H]1C(N)=O (some centres undefined),-3%,-12%,-33*,2%,-2,?
Oc1ccc2ccccc2c1CNc1ccc2ccccc2c1,-4%,-19%,-37*,/,/,?
CCOc1ccccc1CN1CCN(Cc2nc3c(s2)CCCC3)CC1CCO (centres undefined),-6%,5%,-1,3%,14,13%
COC(=O)/C(=C/Nc1cccc2ccccc12)[N+](=O)[O-],-17%,4%,-3,-5%,-5,-47%
CCOC(=O)CSc1nnc(-c2ccc(S(=O)(=O)NCc3cccs3)cc2)o1,-21%,-10%,0,/,/,7%
COc1ccc(NC(=O)c2ccc(C)cc2)cc1,10µM*,-5%,-2,0%,-1,-9%
O=C(Nc1ccccc1Cl)N1CCCN(c2nc(-c3ccccc3)ns2)CC1,7%,?,1,-3%,-10,-38%
CC(=O)N(C)Cc1ccc(C(=O)CCl)cc1,-3%,3%,1,-1%,2,-9%[15.4 µM]
CCc1n[nH]c(=S)n1/N=C/c1ccc2c(c1)OCO2,/,-4%,-2,1%,3,-3%
COC(=O)c1cc(NC(=O)c2cccc(C(F)(F)F)c2)c(=O)oc1C/C=N/OCc1cccc(Cl)c1Cl,4%,4%,-1,1%,10,-1%
Cc1ccc(S(=O)(=O)CCC(=O)NCCc2ccccc2)cc1,1%,4%,-2,1%,0,6%
COc1cc(NC(=O)Nc2cccc([N+](=O)[O-])c2)cc(OC)c1,7%,/,-53*,-1%,-8,0%[15.4 µM]
SMILES,uPA generation,gsp antag,CCT modulator,MmCpn inh,TSHR antagonist,gsp ag
O=C(NCCCCc1ccccc1)C1CC(c2cccc(F)c2)=NO1 (centres undefined),-1%,-5%,-34*,1%,-3,/
CCOC(=O)C1(Cc2ccc(OC)cc2)CCN(C(=O)c2ccc3[nH]ccc3c2)CC1,11µM*,-15%,-23,-2%,-3,3%
Clc1ccc(-c2cn3ccccc3n2)cc1,8.9µM*,-10%,-2,-6%,-3,?
COC(CNC(=O)C1CCCN1C(=O)OCc1ccccc1)OC (centres undefined),4%,6%,-3,1%,10,0%
COC(=O)c1ccc(NC(=O)CSCc2ccccc2)cc1,2%,-1%,-1,0%,-6,-1%
CC(CCc1ccccc1)NC(=O)COC(=O)c1ccccc1Br (centres undefined),0%,-10%,-1,0%,-9,0%
O=C(Nc1ccccc1)N1CCN(c2nc(-c3ccccc3)ns2)CC1,11%,35µM*,0,-3%,-7,9%[15.4 µM]
COc1cc2c(cc1OC)C(C)N(C(=O)c1ccc(C)o1)CC2 (centres undefined),-8%,7%,-2,2%,-7,-21%
COc1cccc(CSc2nc3ccccc3[nH]2)c1,8.9µM*,-23%,-1,-2%,-13,8%
CCC(=O)c1ccc(OCC(=O)Nc2cc(S(=O)(=O)N3CCCCC3)ccc2N2CCN(CC)CC2)cc1,-7%,-12%,-121*,1%,-15,-24%[15.4 µM]
Cc1cc(C)cc(NC(=O)COC(=O)CCn2c(C)csc2=O)c1,17%,-3%,1,0%,3,?
CCOC(=O)C1CCCN(C(=O)c2cccnc2Oc2ccccc2)CC1 (centres undefined),/,/,-2,/,/,/
COc1cc2oc3cc(C#Cc4ccc(N)cc4)ccc3c(=O)c2cc1OC,4µM*,-8%,-1,/,/,?
CN(C)c1ncnc2c1ncn2C1OC(CO)C(O)C1O (centres undefined),-13%,4%,-2,0%,-7,-1%
CCN(CC)CCCNC(=O)c1nn(-c2cccc(OC)c2)c(=O)c2ccccc12,-1%,11%,-76*,-1%,11,?
COc1ccc(OC)c2[nH]c(=O)c(CCNC(=O)c3ccc(S(=O)(=O)N4CCCCC4)cc3)cc12,1%,6%,-3,-3%,-6,-40%
CN(c1ccccc1)S(=O)(=O)c1ccc(NC(=O)c2nc(S(C)(=O)=O)ncc2Cl)cc1,?,10%,1,-13%,-95*,-2%
CCNc1nc(NC(C)CC)nc(ON=C(C)C)n1 (centres undefined),-4%,2%,2,-1%,5,0%
CCOc1ccc(-n2ccnc(SCC(=O)NCc3cccc(OC)c3)c2=O)cc1,2%,3%,0,?,-3,10µM*
